# According to PubChem BioAssay AID493170 (National Center for Advancing Translational Sciences (NCATS), 2011):
# Results filed as inconclusive are left out. Unmarked numbers belong to inactive results. Active and inactive are the calls of the source. The call rests on the fitted dose curve; in most records, active means well fitted inhibition curve with a large enough effect; inconclusive means small, poorly fitted or top-dose-only effect, or effect the other way; inactive means flat fitted curve, though single readings scatter.
# Molecular target: Ubiquitin carboxyl-terminal hydrolase 2 (Homo sapiens) (UniProt O75604)
# Sequence (O75604 whole entry, looked up): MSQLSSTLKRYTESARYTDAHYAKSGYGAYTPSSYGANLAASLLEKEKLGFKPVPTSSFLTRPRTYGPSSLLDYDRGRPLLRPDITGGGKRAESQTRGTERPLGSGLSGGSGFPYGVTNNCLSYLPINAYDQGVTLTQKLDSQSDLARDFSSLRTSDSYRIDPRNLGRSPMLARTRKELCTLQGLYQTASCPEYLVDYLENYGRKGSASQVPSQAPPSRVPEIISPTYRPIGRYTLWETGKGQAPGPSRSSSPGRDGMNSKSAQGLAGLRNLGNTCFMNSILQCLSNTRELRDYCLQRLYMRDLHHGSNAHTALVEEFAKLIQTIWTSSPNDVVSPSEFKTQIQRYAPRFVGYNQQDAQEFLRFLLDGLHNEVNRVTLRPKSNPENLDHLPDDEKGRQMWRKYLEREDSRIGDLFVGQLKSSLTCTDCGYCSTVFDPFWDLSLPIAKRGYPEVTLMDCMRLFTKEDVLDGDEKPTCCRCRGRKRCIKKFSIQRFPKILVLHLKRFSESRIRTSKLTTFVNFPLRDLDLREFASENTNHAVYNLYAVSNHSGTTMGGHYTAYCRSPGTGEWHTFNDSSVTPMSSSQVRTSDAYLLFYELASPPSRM
# Test: Ub-rhodamine 110 based assay for inhibitors Ubiquitin-specific Protease USP2a; further: nearly all actives have a fitted effect of over 50% in size
# Conditions: USP2a Ub-rhodamine110 cleavage, fluorescence; series mostly up to 38.3 µM; activity change, negative = inhibition: at the top concentration
# Procedure, shortened: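 Kinetic fluorescence (485/531 nm) read each minute over 7 min after adding Ub-Rhod110 (150 nM final) to USP2a (5 nM final). The enzyme had 30 min RT exposure to compounds beforehand in Tris pH 8.0 buffer with CaCl2, CHAPS and beta-ME.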
# On the % scale 0 is the no-effect control and ±100 the full control effect; potency means the concentration at half of the fitted maximal effect.
SMILES,"activity change, negative = inhibition [%]",Potency
CC1CCCC(NC(=O)C2N(CCCN3CCCC3)C(=O)C3C(C(=O)Nc4ccc(Cl)cc4)C4C=CC32O4)C1C (stereo unspecified),-8.64,–
COc1ccc(CCn2c(O)cc3nn(-c4nc5ccccc5s4)c(=O)c-3c2C)cc1,–,5.62 µM (active)
O=C1COc2ccc(C(=O)COC(=O)/C=C/c3ccc(Br)o3)cc2N1,–,2.24 µM (active)
CCC(C(=O)NCc1ccccc1OC)n1nc(C)n2c(cc3occc32)c1=O (stereo unspecified),-4.2,–
O=C(NC1CCCC1)C1C2C=CC(C2)C1C(=O)N1CCOCC1 (stereo unspecified),2.69,–
COc1ccc(C(=O)Nc2ccc(N3CCCC3)cc2)cc1OC,-7.74,–
O=C(c1ccccc1N(Cc1ccccc1)S(=O)(=O)c1ccccc1)N1CCOCC1,-4.89,–
Cc1ccc(C(=O)C(=S)N2CCOCC2)cc1,7.4,–
Cc1ccc(CN2C(=O)N/C(=C\c3cccn3-c3cccc(C(=O)O)c3)C2=O)cc1,-19.5,–
C/C(=N/NC(=O)c1cc2ccccc2cc1O)C1C(=O)c2ccccc2C1=O,–,1.78 µM (active)
COc1ccc(NC(=O)CSc2nc(O)cc(=O)n2-c2ccc(OC)cc2)cc1,–,11.2 µM (active)
CCOC(=O)c1c(-c2ccc(C)o2)csc1NC(=O)COC(=O)c1ccc(NC(N)=O)cc1,–,7.08 µM (active)
COc1ccc(CCN2CC(C#N)=C3c4cc(OC)c(OC)cc4CCN3C2)cc1OC,-14.6,–
CCOC(=O)Cn1c(=O)oc2cc(S(=O)(=O)Nc3cc(Cl)ccc3OC)ccc21,-6.33,–
N#CCc1ccc(NC(=O)/C=C/c2ccc([N+](=O)[O-])o2)cc1,–,10 µM (active)
Nc1cc(N)nc(SCC(=O)N2CCCCC2)n1,-5.91,–
